Reference: PubChem BioAssay
Calls of active or inactive are those of the source. Unless noted, how the calls were made is not given here.

Experiments:
[1] = tested on: XIP peptide (Xip251-270) binding; experiment: XIP fragment 251-270 binding compounds – biochemical, small-molecule microarray, fluorescence 635/667 nm, 0.1 µg/mL protein, primary screen (AID 1182); conditions: fluorescent protein binding, 635 nm, higher = more signal, called active from +8 up or from −8 down
XIP peptide (Xip251-270) = experiment: compounds binding XIP fragment 251-270 – biochemical, small-molecule microarray, fluorescence 635/667 nm, 0.5 µg/mL protein, primary screen (AID 1183); conditions: fluorescence 635 nm, higher = more signal
[2] = blood-stage malaria parasite viability loss – strain 3D7, DAPI fluorescence, 100 nL, primary screen (AID 1184);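 further: parasites grown inside human red blood cells in medium with human serum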; conditions: P. falciparum 3D7 growth, 3 d, higher = more signal
[3] = biological target: Homeobox protein Hox-A13 (Mus musculus) (UniProt Q62424); experiment: disruptors of Hoxa13 oligonucleotide interaction – biochemical, fluorescence polarization, labeled oligonucleotide, primary screen (AID 1185); conditions: Hoxa13:DNA binding, 15 min, higher = more signal, called active from +8 up or from −8 down
Sequence of Homeobox protein Hox-A13 (Mus musculus) (Q62424 whole entry, looked up): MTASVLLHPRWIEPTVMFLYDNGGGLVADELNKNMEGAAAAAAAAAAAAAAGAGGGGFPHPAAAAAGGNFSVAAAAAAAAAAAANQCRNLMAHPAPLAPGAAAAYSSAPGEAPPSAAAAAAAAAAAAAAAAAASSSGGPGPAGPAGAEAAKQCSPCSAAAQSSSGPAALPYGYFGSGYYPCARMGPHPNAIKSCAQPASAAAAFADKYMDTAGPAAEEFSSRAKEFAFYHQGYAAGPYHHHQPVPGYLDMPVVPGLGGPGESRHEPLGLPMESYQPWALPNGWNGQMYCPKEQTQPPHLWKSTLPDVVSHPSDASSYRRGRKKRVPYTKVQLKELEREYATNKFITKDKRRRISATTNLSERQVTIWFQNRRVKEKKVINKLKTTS

[4] = blockers of DNA damage checkpoint Chk1 activation – imaging, HeLa, hydroxyurea, phospho-Chk1 antibody, percent positive cells, primary screen (AID 1186); conditions: hydroxyurea-induced phospho-Chk1 immunofluorescence imaging, higher = more signal
[5] = blockers of DNA damage checkpoint Chk1 activation – imaging, HeLa, hydroxyurea, phospho-Chk1 nuclear intensity, primary screen (AID 1187); conditions: hydroxyurea-induced phospho-Chk1 immunofluorescence imaging, higher = more signal

Compound | composite z-score [1] | composite z-score (XIP peptide (Xip251-270)) | z-score [2] | z-score [3] | z-score [4] | z-score [5]
CC(=O)NCCCC[C@@H]1NC(=O)[C@@H]2C[C@H](C(=O)NCCCCCCN(C)C)[C@H](c3ccc(O)cc3)N2C1=O | 1.9 (inactive) | 0.852 | -0.289 | -0.0113 (inactive) | 0.313 (inactive) | 0.54 (inactive)
O=C1C2C=CC(C(O)c3ccccc3)N(n3cnnc3)C2C(=O)N1Cc1ccccc1 (stereo unspecified) | -0.377 (inactive) | -0.179 | 0.454 | -2.02 (inactive) | -1.25 (inactive) | -1.21 (inactive)
COc1ccc(CCNC(=O)[C@@]2(c3ccc([N+](=O)[O-])cc3)CC(=O)N(C(C)C)[C@@H]2c2ccc(CO)cc2)cc1 | 1.25 (inactive) | -0.904 | -0.303 | -3.03 (inactive) | -0.322 (inactive) | -0.0259 (inactive)
C[N+](C)(C)CCCC[C@@H]1NC(=O)[C@H]2C[C@@H](C(=O)NCc3ccc(F)cc3)[C@@H](c3cccc(OCCO)c3)N2C1=O | 1.61 (inactive) | 0.675 | 0.13 | -1.22 (inactive) | 0.06 (inactive) | 0.274 (inactive)
COc1ccc([Si](C)(C)[C@H]2[C@H](CC(=O)N3Cc4ccccc4C[C@H]3CO)O[C@@]3(C(=O)N(Cc4cccc(N5CCOC5=O)c4)c4ccccc43)[C@@H]2C)cc1 | 0.873 (inactive) | 0.625 | -1.55 | -3.02 (inactive) | -0.958 (inactive) | -0.191 (inactive)
NC(=O)NCC#Cc1ccc2c(c1)[C@]1(C(=O)N2)[C@H](C(=O)N2CCCCCCC2)[C@H]2C(=O)O[C@H](c3ccccc3)[C@H](c3ccccc3)N2[C@@H]1c1ccccc1OCCO | 4.02 (inactive) | 0.486 | -1.83 | 4.43 (inactive) | 0.323 (inactive) | 0.671 (inactive)
C=C(COC)/C(=C/C[C@H](OC(C)=O)c1ccc(OCCO)cc1)c1cnc2ccccc2c1 | 0.878 (inactive) | 0.0356 | -3.08 | -3.6 (inactive) | -0.619 (inactive) | -0.632 (inactive)
CCOC(=O)C1=CC[C@@H](c2ccccc2)N(S(=O)(=O)c2ccc(C)cc2)[C@H]1C | 0.214 (inactive) | 0.862 | -1.5 | -2.38 (inactive) | -0.325 (inactive) | -0.586 (inactive)
CC1CC/C=C\[C@H]2OC34C=CCN(Cn5nnc6ccccc65)C(=O)[C@H]3N(C(C)CO)C(=O)[C@@H]4C2C(=O)O1 (stereo partly specified) | 0.205 (inactive) | 0.0783 | 0.189 | -4.29 (inactive) | -0.087 (inactive) | -0.361 (inactive)
O=C(NCC(F)(F)F)[C@@H]1c2ccccc2C(=O)N(Cc2ccccc2Cl)[C@H]1c1ccc(CO)cc1 | 0.0987 (inactive) | 0.0561 | -0.472 | -2.37 (inactive) | 0.178 (inactive) | 0.449 (inactive)
COc1cc2c(cc1OC)CN(C(=O)[C@H]1[C@@H]3C(=O)O[C@@H](c4ccccc4)[C@@H](c4ccccc4)N3[C@@H](c3ccccc3OCCO)[C@]13C(=O)Nc1ccc(C#CC4(O)CCCCCC4)cc13)CC2 | 1.62 (inactive) | 0.837 | -2.14 | 1.74 (inactive) | -0.0766 (inactive) | 0.196 (inactive)
CC(=O)NCCCC[C@@H]1NC(=O)[C@@H]2C[C@H](C(=O)NCCCCCNC(=O)CS)[C@H](c3ccc(O)cc3)N2C1=O | 0.214 (inactive) | 0.132 | -0.59 | -3.98 (inactive) | 1.12 (inactive) | 0.99 (inactive)
C=CCNC(=O)[C@H]1[C@@H]2C(=O)O[C@@H](c3ccccc3)[C@@H](c3ccccc3)N2[C@@H](c2ccc(O)cc2)[C@]12C(=O)Nc1ccc(C#CCNC(N)=O)cc12 | 0.342 (inactive) | 0.0866 | -0.491 | -2.56 (inactive) | 0.191 (inactive) | 0.424 (inactive)
O=C/C=C/c1ccc(/C=C/c2ccccc2)cc1 | -0.837 (inactive) | -0.443 | 3.9 | 0.0626 (inactive) | 0.144 (inactive) | 0.848 (inactive)
O=C1O[C@H](c2ccccc2)[C@H](c2ccccc2)N2[C@H]1[C@@H](C(=O)NC[C@H](O)c1ccccc1)[C@]1(C(=O)Nc3ccc(C#CC4(O)CCCCCC4)cc31)[C@H]2c1ccc(OCCO)cc1 | -0.342 (inactive) | 0.799 | -1.45 | 0.199 (inactive) | -0.309 (inactive) | -0.412 (inactive)
O=C1C[C@@](C(=O)NC2CC2)(c2ccc([N+](=O)[O-])cc2)[C@@H](c2ccc(CO)cc2I)N1CC12CC3CC(CC(C3)C1)C2 | 0.479 (inactive) | 0.687 | -1.29 | -3.64 (inactive) | -0.174 (inactive) | -0.372 (inactive)
